# ALDH1A1 block = blocks purified human ALDH1A1 activity. P00352. Purified ALDH1A1, NADH fluorescence, propionaldehyde substrate. Potency, µM (top dose mostly 75.3 µM), for inactives: at the highest dose activity, negative = inhibition, actives largely listed as inhibitors. 7.3% of 220,000 active;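 note: plate controls were no enzyme wells and a reference inhibitor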
# HTT ATP protect = protects HTT-Q103 PC12 cells, measured by ATP; PC12 HTT-Q103 induced, cytoprotection, ATP luminescence, 40 h; Potency, µM (titrated, usually from 56.4 µM), inactives show cytoprotection (ATP increase), most hits filed as activators; 0.14% of 230,000 active; AID 1471; active = well fitted curve in the direction sought with a large enough effect; inconclusive = small, poorly fitted or top-dose-only effect, or another doubt; inactive = no such curve, though single readings can be large; an effect the other way counts as inactive or inconclusive; note: % of control where 0% means no effect; nearly all actives have a fitted effect of over 45% in size
#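 ATP quantification (ATPlite) reports survival of PC12 cells in which tebufenozide, 100 nM final, switches on Htt exon 1 with 103 glutamines linked to GFP; compounds are titrated.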
# HPGD block = HPGD (human) dehydrogenase inhibition. P15428. purified HPGD, NADH fluorescence kinetic, PGE2 substrate. Potency, µM, for the others: top-dose activity change, negative = inhibition, usual class: inhibitors. 4.3% of 150,000 active; note: % is set by controls: 0 for no effect and ±100 for the full control effect
# Target sequence (P15428 whole entry, looked up): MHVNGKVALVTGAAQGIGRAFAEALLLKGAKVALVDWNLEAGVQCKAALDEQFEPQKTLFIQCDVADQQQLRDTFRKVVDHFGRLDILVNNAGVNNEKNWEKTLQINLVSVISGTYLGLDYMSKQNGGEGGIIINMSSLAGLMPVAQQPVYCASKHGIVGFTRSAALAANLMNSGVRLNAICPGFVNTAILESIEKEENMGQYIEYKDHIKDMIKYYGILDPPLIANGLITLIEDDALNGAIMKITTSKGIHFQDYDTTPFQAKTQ
#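 20 nM HPGD preincubated 15 min at room temperature with compound in 50 mM Tris-HCl pH 8, 0.01% Tween 20. Started with 1 mM NAD+ and 30 uM prostaglandin E2; NADH fluorescence (360/450 nm) read 5 times over 30-s intervals, last minus first.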
# HTT aggregate = mutant huntingtin aggregation inhibition; Potency, µM (highest dose often 46.1 µM), inactives show top-dose activity change, negative = inhibition, actives largely listed as inhibitors; 1.1% of 220,000 active; PC12 HttQ103-GFP aggregates, Acumen cytometry, 40 h; active = well fitted curve in the direction sought with a large enough effect; inconclusive = small, poorly fitted or top-dose-only effect, or another doubt; inactive = no such curve, though single readings can be large; an effect the other way counts as inactive or inconclusive; note: % is set by controls: 0 for no effect and ±100 for the full control effect; nearly all actives have a fitted effect of over 60% in size
#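 Huntingtin Q103 exon 1–GFP aggregates in induced PC12 cells (100 nM tebufenozide) were quantified by cytometry from lysates, with compounds dosed in titration.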
# JMJD2E inh = JMJD2E (human) inhibition; JMJD2E catalytic domain, FDH-coupled NADH fluorescence (FDH is formaldehyde dehydrogenase); Potency, µM (highest dose often 57.1 µM), without a hit: at the top dose activity change, negative = inhibition, actives largely listed as inhibitors; 1.6% of 230,000 active; AID 2147;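 note: 0% = wells with enzyme and -100% = buffer wells without enzyme; nearly all actives have a fitted effect of over 50% in size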
# Target sequence (B2RXH2 1-337 limits assumed): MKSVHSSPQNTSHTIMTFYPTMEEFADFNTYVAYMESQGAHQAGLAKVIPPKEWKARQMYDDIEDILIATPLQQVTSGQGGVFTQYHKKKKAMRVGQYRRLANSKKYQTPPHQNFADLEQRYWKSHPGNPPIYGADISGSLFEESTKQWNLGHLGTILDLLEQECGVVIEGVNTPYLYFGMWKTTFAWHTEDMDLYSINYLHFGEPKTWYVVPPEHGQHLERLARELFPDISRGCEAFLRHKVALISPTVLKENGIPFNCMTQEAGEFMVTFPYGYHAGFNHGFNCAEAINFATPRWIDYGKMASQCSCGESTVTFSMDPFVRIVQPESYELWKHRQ
# LMNA splice mod = LMNA splicing modulation | HeLa LMNA splicing GFP/RFP minigene ratio, 48 h | Potency, µM (titrated, usually from 46.1 µM), for the others: at the top dose ratio change, negative = inhibition, hits mostly inhibitors | 0.01% of 200,000 active | AID 1487; active = well fitted inhibition curve with a large enough effect in the signal ratio, with a control signal flat, not every such curve was filed as active; inconclusive = small, poorly fitted or top-dose-only effect, or effect the other way, or a change in a side signal; the % refers to the signal ratio; note: % is set by controls: 0 for no effect and ±100 for the full control effect
#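 Read-out is the ratio of GFP to DsRed2 object intensity, acquired by 488 nm laser-scanning cytometry on HeLa lamin A-EGFP minigene reporter cells. Compound incubation 48 hrs at 37 °C in Opti-MEM with 2% FBS; DMSO 0.5% final.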
# Numbers without * were called inactive; ? = inconclusive; · = no result given; [ ] = another dose, or the depositor's remark. Shown are actives, neighbours in structure and some others; about 9.2% of the full set was active somewhere. Unless noted, calls come from the whole dose curve; as a rule, active = well fitted inhibition curve with a large enough effect (not every such curve was filed as active); inconclusive = small, poorly fitted or top-dose-only effect, or another doubt; inactive = no such curve, though single readings can be large or run the other way. Potency is the fitted concentration of half-maximal effect.
SMILES,ALDH1A1 block,HTT ATP protect,HPGD block,HTT aggregate,JMJD2E inh,LMNA splice mod
O=[N+]([O-])c1cccc(/C=C2\CCC(/C=N/Nc3ccc4ccccc4n3)=C2N2CCOCC2)c1,?,23%[10 µM],-11%,12%,-3%,-15%
Cc1ccc(CNC(=O)c2cc(S(=O)(=O)N3CCCCC3)cn2C)cc1,·,·,·,·,·,-16%[46 µM]
O=C(c1cc2ccccc2cc1OCC(O)CN1CCCCC1)N1CCCCC1 (stereo unspecified),?,-20%,11µM*,-5%,-4%,3%
Cc1ccc(S(=O)(=O)N/N=C/c2cc(Br)ccc2O)cc1,?,22%[10 µM],·,34%[9.22 µM],2%,·
O=C(Oc1ccc(C(=S)N2CCOCC2)cc1)c1ccccc1,-2%,-41%,·,15%,10%,23%[46 µM]
COC(=O)N/N=C\c1cccc(OC(=O)c2cccs2)c1,-8%,-17%,·,6%,6%,·
CCn1c(/C=C2\C(=O)N(C)c3ccccc32)nc2ccccc2c1=O,?,-32%,2%,16%,-4%,?
CC(C)(C)c1ccc(/C=N/Nc2ccc(C(=O)O)cc2)cc1,4%,3%[10 µM],14µM*,10%,5%,25%
CC(C)C(=O)N1CCN(c2ccc([N+](=O)[O-])cc2Cl)CC1,14µM*,6%[10 µM],-8%,5%,5%,?
CCCCN(CC)S(=O)(=O)c1ccc(C(=O)Nc2nnc(CSC)o2)cc1,6%,-61%,-14%,10µM*,?,?
CN(C)c1ccc(C(CC(=O)c2ccccc2)C2CCCCC2=O)cc1 (stereo unspecified),?,5%[10 µM],2%,-2%,-3%,-5%
CSc1ccc(Cl)c(C(=O)NCc2ccco2)c1,?,2%,16µM*,-5%,-12%,9%
CCOC(=O)C1CNc2cc(S(=O)(=O)CC)ccc2O1 (stereo unspecified),-3%,-7%[10 µM],·,-13%,0%,10%[9.22 µM]
Cc1ccc(C(=O)CSC2=C(C#N)C(c3ccco3)C3=C(CC(C)(C)CC3=O)N2)cc1 (stereo unspecified),13µM*,3%[10 µM],-10%,-14%,-9%,?
CN=C(C)/C(C(=O)OC)=C(/O)c1c(F)cccc1F,-6%,-6%[10 µM],·,-15%[9.22 µM],7%,·
CCc1ccccc1NC(=O)C1CCN(C(=O)N2CC(C)Oc3ccc(Cl)cc32)CC1 (stereo unspecified),·,·,·,·,·,9%[46 µM]
C=CCN1CCc2c(cc(O)c(O)c2Br)[C@@H](c2ccccc2)C1,-11%,-41%,-7%,·,14µM*,?
Cc1ccc(OCCN2C(=O)C(=O)c3cccc(C)c32)cc1,0.2µM*,8%[10 µM],·,1%[9.22 µM],14%,?
Cc1ccc(CCNC(=O)c2cnc3c(-c4ccc(F)cc4)c(C)nn3c2C)cc1,·,·,·,·,·,-14%[46 µM]
CCc1c(C(=O)Nc2ccccc2)c(C)[nH]c(=S)c1C#N,3.5µM*,-11%,20µM*,-1%[9.22 µM],?,10%
C=CC(=O)OCCCCCCOC(=O)C=C,2µM*,18%,-4%,·,·,·
O=c1c(Cc2ccccc2)c(O)ccn1Cc1ccc2c(c1)OCO2,2.2µM*,-52%,·,-2%,11%,-5%[46 µM]
CC(=O)NCCNc1ncnc2ccc(-c3ccc4c(c3)OCO4)cc12,?,-39%,·,·,·,2%
O=C(/C=C/c1cccc(F)c1)c1ccc(N2CCOCC2)cc1,13µM*,-11%[10 µM],·,19%[9.22 µM],7%,·
O=C1/C(=C/c2ccco2)SC(=S)N1C1CCS(=O)(=O)C1 (stereo unspecified),8.9µM*,-98%[10 µM],·,4.5µM*,1%,?
SMILES,ALDH1A1 block,HTT ATP protect,HPGD block,HTT aggregate,JMJD2E inh,LMNA splice mod
Cc1ccccc1C(=O)Oc1ccc(Br)cc1C(=S)N1CCCC1,-14%,10%,-18%,0%,-6%,5%
CCN(CC)S(=O)(=O)c1ccc(Cl)c(C(=O)Oc2cccnc2)c1,14µM*,-5%,-26%,16%,7%,7%
CN(C)S(=O)(=O)c1cc(NC(=O)CN2CCOCC2)ccc1Cl,-7%,-41%,·,-20%,1%,?
COC(=O)/C(=C/c1c[nH]c2ccccc12)NC(C)=O,-1%,19%[10 µM],-9%,25%,20µM*,?
COCCNC(=O)c1cc2c(-c3ccc(Cl)cc3)nn(C)c2s1,?,-32%,?,1%,?,-1%
CC(C)CC(=O)NC(=S)Nc1ccc(N2CCN(C(=O)c3cccs3)CC2)cc1,·,1%[10 µM],·,2%[9.22 µM],-6%,·
O=C(Nc1ccc(OCC(F)(F)C(F)F)c(C(F)(F)F)c1)c1ccccc1O,2%,-3%[10 µM],?,5µM*,?,?
CCN(CC)C(=O)c1sc(NC(=O)c2ccc(Br)o2)c(C(=O)OC)c1C,?,-31%,16µM*,-24%,?,16%
Cc1nc2oc3c(=O)[nH]cnc3c2c2c1COC(C)(C)C2,·,18%[10 µM],·,19%[9.22 µM],?,·
Cc1c(Cc2ccccc2)c(=O)oc2c(O)c(O)ccc12,-5%,-83%,·,?,3.2µM*,·
Cc1ccc(C(=O)Nc2cccc([N+](=O)[O-])c2)cc1S(=O)(=O)Nc1ccc(C(=O)O)cc1,?,-13%,·,23%,-3%,·
O=C(NC1CCCc2ccccc21)C1CCN(S(=O)(=O)N2CCCCCC2)CC1 (stereo unspecified),4.5µM*,-28%[0.074 µM],-6%,-21%,-12%,11%
Cc1ccc(C(=O)COC(=O)c2cccs2)cc1,-10%,2%[10 µM],28µM*,-11%,-2%,-3%
CCOc1ccc(-c2nnc(N3CCCCC3)c3ccccc23)cc1,?,-38%,-29%,11µM*,-3%,6%[0.0737 µM]
Cc1ccc(C(C(=O)NC(C)(C)C)N(C(=O)c2csnn2)C2CC2)cc1 (stereo unspecified),10%,12%[10 µM],0%,-10%,-5%,-6%
CC1CC(C)CN(C(=S)SCc2nc(N)nc(Nc3ccccc3)n2)C1 (stereo unspecified),·,7%[10 µM],·,18%[9.22 µM],-3%,·
COc1cccc(S(=O)(=O)Nc2cccc(C(=O)N3CCOCC3)c2)c1,14µM*,24%[1.9 µM],-1%,-21%,-2%,0%
CC1=NOC(=O)/C1=C/c1ccc(N(C)C)cc1,0%,3%,·,-5%,1%,-3%

# Screening results from PubChem BioAssay.
